Common to all, as to parameters: scale not given: direction of the effect not stated beside the values
Assay [1] deals with Protein translocase subunit SecA (Escherichia coli (strain K12)) (UniProt P10408). The assay can be described thus: Assay to Identify E. coli SecA ATPase Inhibitors. Format: functional. As to conditions: 30 µM.
Assay [2] deals with T1, Ubiquitin-activating enzyme e1, putative (Leishmania donovani (strain BPK282A1)) (UniProt E9BSI1).
T1 sequence (whole entry): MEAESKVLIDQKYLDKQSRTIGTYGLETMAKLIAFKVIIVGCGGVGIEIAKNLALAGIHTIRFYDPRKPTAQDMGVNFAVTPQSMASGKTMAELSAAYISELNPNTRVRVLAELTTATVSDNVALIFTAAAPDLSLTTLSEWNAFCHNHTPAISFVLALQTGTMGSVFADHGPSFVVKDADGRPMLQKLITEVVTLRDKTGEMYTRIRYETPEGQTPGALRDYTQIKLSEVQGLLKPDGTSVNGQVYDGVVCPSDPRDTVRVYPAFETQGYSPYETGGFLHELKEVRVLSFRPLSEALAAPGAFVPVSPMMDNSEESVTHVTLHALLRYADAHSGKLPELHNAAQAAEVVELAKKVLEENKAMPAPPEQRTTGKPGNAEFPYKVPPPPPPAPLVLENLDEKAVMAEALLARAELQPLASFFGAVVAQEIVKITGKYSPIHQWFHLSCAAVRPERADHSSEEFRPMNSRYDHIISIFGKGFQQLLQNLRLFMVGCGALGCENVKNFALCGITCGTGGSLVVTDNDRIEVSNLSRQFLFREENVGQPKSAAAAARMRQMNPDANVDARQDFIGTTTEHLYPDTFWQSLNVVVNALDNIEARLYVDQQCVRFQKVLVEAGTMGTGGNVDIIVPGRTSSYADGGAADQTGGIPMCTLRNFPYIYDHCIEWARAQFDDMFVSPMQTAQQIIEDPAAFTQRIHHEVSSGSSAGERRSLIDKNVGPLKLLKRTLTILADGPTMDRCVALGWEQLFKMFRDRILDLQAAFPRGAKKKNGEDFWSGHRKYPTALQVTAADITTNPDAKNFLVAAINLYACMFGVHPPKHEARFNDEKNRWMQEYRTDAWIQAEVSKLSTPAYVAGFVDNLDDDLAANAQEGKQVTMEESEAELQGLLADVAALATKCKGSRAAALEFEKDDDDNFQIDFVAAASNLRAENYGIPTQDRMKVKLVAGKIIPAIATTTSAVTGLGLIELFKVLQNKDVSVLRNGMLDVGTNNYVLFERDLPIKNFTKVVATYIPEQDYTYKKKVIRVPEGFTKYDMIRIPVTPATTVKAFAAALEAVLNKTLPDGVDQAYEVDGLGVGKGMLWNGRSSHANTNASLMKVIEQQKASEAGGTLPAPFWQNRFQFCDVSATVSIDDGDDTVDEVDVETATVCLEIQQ
The assay can be described thus: Leishmania donovani Ubiquitin Activating Enzyme (LdE1). Format: functional. The conditions noted are these: 30 µM.

Assay [3] concerns the target AMP-activated protein kinase, AMPK (Homo sapiens) (UniProt P54646+O43741+P54619+Q9UGJ0+Q9Y478+Q13131+Q9UGI9). Kind of assay: AMP-dependent Kinase enzyme assay. An in vitro enzyme assay that detects ADP turnover that is directly proportional to AMPK activity. This uses naive AMPK that is activated during the assay with MK-8722. Format: functional. As to conditions: 30 µM.

Assay [4] addresses Sialic acid-binding Ig-like lectin 9 (Homo sapiens) (UniProt Q9Y336). Kind of assay: Hs-Siglec9 ALPHAscreen SOP 20170721. As to conditions: 10 µM. (In general: Bead proximity is the source of the signal in Alpha formats.)
The subject of another assay is Trypanosoma cruzi. The assay can be described thus: Trypanosoma cruzi phosphomannomutase and mannose-1-phosphate guanylyltransferase assay. The conditions noted are these: 10 µM. The format is functional.
Assay [5] has as its target T2, Arginase-2, mitochondrial (Homo sapiens) (UniProt P78540).
T2 sequence (whole entry): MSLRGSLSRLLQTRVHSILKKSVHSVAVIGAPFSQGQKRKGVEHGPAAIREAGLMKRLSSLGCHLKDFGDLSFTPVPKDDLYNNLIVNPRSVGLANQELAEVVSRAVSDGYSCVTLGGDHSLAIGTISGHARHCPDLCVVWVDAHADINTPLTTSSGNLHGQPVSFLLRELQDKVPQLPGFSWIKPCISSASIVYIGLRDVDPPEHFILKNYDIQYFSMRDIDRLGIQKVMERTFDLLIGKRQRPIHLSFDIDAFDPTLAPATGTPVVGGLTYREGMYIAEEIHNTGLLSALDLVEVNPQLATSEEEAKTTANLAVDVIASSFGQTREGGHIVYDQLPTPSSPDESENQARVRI
The assay can be described thus: in vitro enzyme assay to detect the production of urea directly proportional to the activity of Arginase II. Further: in the data most compounds retested in dose-response had high values. As to conditions: 33.3 µM. The format is functional.

Assay [6] has as its target T3, Proteasome subunit beta (Trypanosoma cruzi) (UniProt O96673).
T3 sequence (whole entry): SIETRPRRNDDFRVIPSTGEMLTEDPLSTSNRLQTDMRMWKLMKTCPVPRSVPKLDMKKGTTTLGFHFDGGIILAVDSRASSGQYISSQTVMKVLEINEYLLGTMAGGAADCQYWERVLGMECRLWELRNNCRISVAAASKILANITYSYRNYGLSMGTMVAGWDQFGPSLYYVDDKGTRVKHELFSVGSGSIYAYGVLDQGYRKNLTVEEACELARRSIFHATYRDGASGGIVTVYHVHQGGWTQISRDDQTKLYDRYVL
Kind of assay: Trypanosoma cruzi proteasome chymotrypsin-like activity (TcProtChymo) assay. Further: in the data most compounds retested in dose-response had high values. The format is functional. The conditions noted are these: 9.37 µM.

The next assay is filed under the species Homo sapiens. The assay can be described thus: To identify inhibition of the IFN signalling (Jak-Stat) pathway via expression of an eGFP reporter gene under the control of an IFN-stimulated response element (ISRE) containing MxA promoter. The conditions noted are these: 30 µM. Format: functional. In general terms: A reporter such as luciferase makes a cellular process visible.

For assay [7], the target named is T4, Tyrosyl-tRNA synthetase, putative (Trypanosoma cruzi (strain CL Brener)) (UniProt Q4DSP6).
T4 sequence (whole entry): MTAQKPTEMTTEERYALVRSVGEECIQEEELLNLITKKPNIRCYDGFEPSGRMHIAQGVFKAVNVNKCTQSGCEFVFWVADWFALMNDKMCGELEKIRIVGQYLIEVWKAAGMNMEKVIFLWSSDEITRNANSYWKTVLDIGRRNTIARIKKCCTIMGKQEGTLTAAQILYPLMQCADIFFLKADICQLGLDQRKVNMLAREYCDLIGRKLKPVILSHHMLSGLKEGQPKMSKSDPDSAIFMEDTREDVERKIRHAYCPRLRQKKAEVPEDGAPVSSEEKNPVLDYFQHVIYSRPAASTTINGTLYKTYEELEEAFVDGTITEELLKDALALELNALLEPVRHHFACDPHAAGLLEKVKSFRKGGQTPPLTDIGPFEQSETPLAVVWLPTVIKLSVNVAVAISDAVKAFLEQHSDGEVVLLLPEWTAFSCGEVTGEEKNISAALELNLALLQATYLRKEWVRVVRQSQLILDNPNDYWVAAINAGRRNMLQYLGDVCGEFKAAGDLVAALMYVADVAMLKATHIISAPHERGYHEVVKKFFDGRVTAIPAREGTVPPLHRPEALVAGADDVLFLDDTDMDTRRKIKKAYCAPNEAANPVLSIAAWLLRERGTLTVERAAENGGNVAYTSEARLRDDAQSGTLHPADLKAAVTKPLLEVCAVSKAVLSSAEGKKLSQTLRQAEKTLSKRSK
The assay can be described thus: Trypanosoma cruzi tyrosyl tRNA synthetase (TcYRS) _High Tyrosine SOP. Further: in the data most compounds retested in dose-response had high values. The format is functional. As to conditions: 30 µM.

The target in assay [8] is T4, Tyrosyl-tRNA synthetase, putative (Trypanosoma cruzi (strain CL Brener)). The assay can be described thus: Trypanosoma cruzi tyrosyl tRNA synthetase (TcYRS) SOP. The format is functional. The conditions noted are these: 30 µM.
In assay [9] the target is Chromo domain-containing protein 1 (Saccharomyces cerevisiae (strain ATCC 204508 / S288c) (Baker's yeast)) (UniProt P32657). The assay can be described thus: ScCHD-1 Enzyme Inhibition Assay. Further: in the data most compounds retested in dose-response had high values. As to conditions: 30 µM. Format: functional.
Chain of Chromo domain-containing protein 1 (Saccharomyces cerevisiae (strain ATCC 204508 / S288c) (Baker's yeast)) (P32657 whole entry, the tested form may be a part): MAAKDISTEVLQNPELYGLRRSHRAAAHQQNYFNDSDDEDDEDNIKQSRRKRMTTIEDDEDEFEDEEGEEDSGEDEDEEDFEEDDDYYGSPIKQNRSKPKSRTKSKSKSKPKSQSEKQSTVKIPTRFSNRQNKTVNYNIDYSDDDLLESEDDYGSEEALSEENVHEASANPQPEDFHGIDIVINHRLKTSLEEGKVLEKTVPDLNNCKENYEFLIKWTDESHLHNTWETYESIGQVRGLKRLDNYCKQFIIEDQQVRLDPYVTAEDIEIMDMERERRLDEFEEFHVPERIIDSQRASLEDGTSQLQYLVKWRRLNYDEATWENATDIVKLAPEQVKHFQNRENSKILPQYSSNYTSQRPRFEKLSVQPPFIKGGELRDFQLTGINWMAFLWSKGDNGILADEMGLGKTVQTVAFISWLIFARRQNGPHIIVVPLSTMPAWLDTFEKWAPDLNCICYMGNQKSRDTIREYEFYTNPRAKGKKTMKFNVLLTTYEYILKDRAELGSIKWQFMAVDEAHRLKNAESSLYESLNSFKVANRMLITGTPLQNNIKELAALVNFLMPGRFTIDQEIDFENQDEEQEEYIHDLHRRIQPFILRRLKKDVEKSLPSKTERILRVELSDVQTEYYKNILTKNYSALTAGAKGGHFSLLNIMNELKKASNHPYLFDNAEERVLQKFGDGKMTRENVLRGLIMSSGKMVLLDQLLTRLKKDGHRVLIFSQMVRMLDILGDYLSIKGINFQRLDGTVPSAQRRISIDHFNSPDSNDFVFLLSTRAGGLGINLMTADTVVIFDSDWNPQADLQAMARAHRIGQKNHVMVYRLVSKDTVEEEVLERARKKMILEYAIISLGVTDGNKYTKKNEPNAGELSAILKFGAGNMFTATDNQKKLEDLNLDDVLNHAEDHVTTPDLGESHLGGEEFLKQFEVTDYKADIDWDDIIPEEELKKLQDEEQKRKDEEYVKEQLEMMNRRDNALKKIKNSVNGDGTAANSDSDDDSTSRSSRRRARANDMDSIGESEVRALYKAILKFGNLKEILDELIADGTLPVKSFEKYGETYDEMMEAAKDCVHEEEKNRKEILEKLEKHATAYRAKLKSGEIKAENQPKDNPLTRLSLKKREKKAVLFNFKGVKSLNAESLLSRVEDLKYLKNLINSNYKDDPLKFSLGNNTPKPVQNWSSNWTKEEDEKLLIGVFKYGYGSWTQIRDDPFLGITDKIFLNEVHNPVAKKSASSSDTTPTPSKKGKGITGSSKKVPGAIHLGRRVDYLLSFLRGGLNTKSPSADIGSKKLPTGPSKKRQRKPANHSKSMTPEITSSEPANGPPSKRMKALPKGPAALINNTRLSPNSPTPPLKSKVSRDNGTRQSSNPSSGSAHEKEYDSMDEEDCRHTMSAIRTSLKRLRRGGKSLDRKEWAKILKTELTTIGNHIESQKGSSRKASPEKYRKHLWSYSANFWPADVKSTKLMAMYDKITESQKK

Here are results for 10 compounds from ChEMBL document CHEMBL3988442, “University of Dundee, Small-Polar-MMV Screening Library” (2021).

For some assays here: Potency and affinity values are given separately.

Chain of Sialic acid-binding Ig-like lectin 9 (Homo sapiens) (Q9Y336 whole entry): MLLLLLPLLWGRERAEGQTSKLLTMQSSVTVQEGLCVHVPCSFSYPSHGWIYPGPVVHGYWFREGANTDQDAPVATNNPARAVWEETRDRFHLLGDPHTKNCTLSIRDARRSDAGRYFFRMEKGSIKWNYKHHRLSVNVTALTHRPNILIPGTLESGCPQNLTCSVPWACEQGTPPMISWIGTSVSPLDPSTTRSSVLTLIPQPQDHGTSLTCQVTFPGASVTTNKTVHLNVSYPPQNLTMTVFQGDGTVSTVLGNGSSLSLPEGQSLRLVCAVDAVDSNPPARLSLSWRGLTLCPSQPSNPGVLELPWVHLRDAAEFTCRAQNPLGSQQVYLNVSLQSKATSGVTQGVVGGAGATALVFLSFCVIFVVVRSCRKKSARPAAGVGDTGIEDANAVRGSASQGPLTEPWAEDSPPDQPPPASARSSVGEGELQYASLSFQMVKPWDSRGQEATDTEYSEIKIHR
Chain of Protein translocase subunit SecA (Escherichia coli (strain K12)) (P10408 whole entry): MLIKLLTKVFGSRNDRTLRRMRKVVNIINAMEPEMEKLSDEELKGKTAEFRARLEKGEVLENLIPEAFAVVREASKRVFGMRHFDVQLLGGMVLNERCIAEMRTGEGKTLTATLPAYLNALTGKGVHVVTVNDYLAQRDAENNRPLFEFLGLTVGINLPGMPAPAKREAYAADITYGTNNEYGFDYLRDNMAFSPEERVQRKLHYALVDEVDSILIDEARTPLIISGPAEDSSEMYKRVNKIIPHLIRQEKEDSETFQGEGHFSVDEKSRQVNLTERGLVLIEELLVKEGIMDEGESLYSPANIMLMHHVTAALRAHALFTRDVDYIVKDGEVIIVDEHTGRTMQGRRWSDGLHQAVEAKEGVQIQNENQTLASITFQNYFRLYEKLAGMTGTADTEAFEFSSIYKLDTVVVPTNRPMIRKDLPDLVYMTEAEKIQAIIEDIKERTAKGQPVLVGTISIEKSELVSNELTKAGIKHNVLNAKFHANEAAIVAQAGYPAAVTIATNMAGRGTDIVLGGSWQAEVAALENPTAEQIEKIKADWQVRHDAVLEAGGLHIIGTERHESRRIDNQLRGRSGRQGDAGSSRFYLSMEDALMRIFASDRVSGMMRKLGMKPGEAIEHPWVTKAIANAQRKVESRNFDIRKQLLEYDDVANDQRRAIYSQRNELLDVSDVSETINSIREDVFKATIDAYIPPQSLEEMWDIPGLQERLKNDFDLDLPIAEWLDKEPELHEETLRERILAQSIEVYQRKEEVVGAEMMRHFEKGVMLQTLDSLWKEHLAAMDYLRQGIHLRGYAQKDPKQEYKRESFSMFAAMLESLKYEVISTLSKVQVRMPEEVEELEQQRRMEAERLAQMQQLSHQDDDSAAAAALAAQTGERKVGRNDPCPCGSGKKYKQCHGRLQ

As for `Fc1ccc(CN2CCO[C@H]3[C@H](OCCN4CCCC4)CC[C@@H]32)cc1`, the Percent Effect in assay [1] is 7.01%; in [2] it was 10.7%; in assay [3], 5.78%; in [4], 7.14%; in the assay on Trypanosoma cruzi, -4.05%; in [5], -51.1%. The Percent Effect is 12.8% in [6]; -9.42% in the assay filed under Homo sapiens; 5.21% in [7]; 12.5% in assay [8]; -3.68% in assay [9].
As for `Cc1nc(C)n(CC2CCCN2CCCc2ccccc2)n1` (stereo not given), the Percent Effect in assay [1] is -1.6%; in assay [2], -11%; in assay [3] it was -0.4%; in assay [4], 3.43%; in the assay on Trypanosoma cruzi, 1.96%; in assay [5] it was 1.82%. In addition, the Percent Effect was 7.1% in assay [6]; -8.87% in the assay filed under Homo sapiens; 8.6% in [7]; 5% in assay [8]; -1.02% in assay [9].
On to `O=C(NCC(F)(F)F)NC1CCCc2c1cnn2CCO` (stereo not given), for which the Percent Effect is -4.5% in [1]; 16% in [2]; -9.15% in [3]; 18.8% in [4]; 5.36% in the assay on Trypanosoma cruzi; 12.5% in [5]. Also, the Percent Effect stood at 12.4% in assay [6]; 7.67% in the assay filed under Homo sapiens; 2.73% in assay [7]; 16.1% in assay [8]; 105% in [9].
Regarding `CCOCCCNC(=O)c1cc(C)nc(N2CCCC2)n1`, the Percent Effect is -10.2% in [1]; 12% in [2]; -12.6% in assay [3]; 7.96% in assay [4]; 4.91% in the assay with Trypanosoma cruzi; -11.1% in assay [5]. Also, the Percent Effect in assay [6] is 5.36%; in the assay listed under Homo sapiens, 8.1%; in assay [7], 1.06%; in [8], 10.3%; in [9] it was -14%.
As to `CC(=O)N1CCC[C@H]1C(=O)NCCOc1cccc(Cl)c1`, the Percent Effect was -0.692% in assay [1]; 7.79% in assay [2]; -8.32% in assay [3]; -3.36% in assay [4]; 4.31% in the assay with Trypanosoma cruzi; 4.98% in assay [5]. Also, the Percent Effect was 13.7% in assay [6]; 12.4% in the assay listed under Homo sapiens; 6.8% in assay [7]; 24.4% in assay [8]; -9.94% in [9].
With `COC(=O)c1ccoc1COC(=O)CCc1ccc(OC)c(OC)c1`, the Percent Effect in [1] was -0.0167%; in assay [2], -5.26%; in assay [3], 11.1%; in assay [4], 1.57%; with Trypanosoma cruzi it was -3.99%; in assay [5], 0%. The Percent Effect is 13.7% in assay [6]; -9.69% in the assay listed under Homo sapiens; 0% in assay [7]; -20.8% in assay [8]; 1.64% in assay [9].
As to `O=C1[C@H]2CC[C@H](CN(C3CSCCSC3)C2)N1Cc1cscn1`, the Percent Effect is -0.514% in assay [1]; 2.74% in assay [2]; 6.23% in [3]; 4.75% in [4]; -8.53% in the assay with Trypanosoma cruzi; -1.2% in assay [5]. Besides, the Percent Effect in [6] turned out to be 18.4%; in the assay filed under Homo sapiens it was 8.4%; in assay [7], 8.33%; in assay [8] it was 16.1%; in assay [9] it was 1.67%.
Turning to `Cc1cc(CN2CCN(C(=O)NC(C)c3cccnc3)CC2)on1` (stereo not given), the Percent Effect is -2.66% in [1]; 13.2% in assay [2]; -2.63% in assay [3]; 3.25% in [4]; 8.08% in the assay with Trypanosoma cruzi; 1.92% in assay [5]. Further, the Percent Effect in assay [6] is 10.7%; in the assay filed under Homo sapiens, 2.49%; in [7], -0.49%; in assay [8], 19.5%; in assay [9], -6.79%.
Consider `O=C(NCCN1CCOCC1)NCc1ncc(-c2ccccc2)o1`, for which the Percent Effect is -2.93% in assay [1]; 2.67% in assay [2]; -6.01% in assay [3]; 8.92% in assay [4]; 7.3% in the assay on Trypanosoma cruzi; 0% in assay [5]. For the same compound, the Percent Effect in assay [6] is 16.6%; in the assay listed under Homo sapiens it was 19.1%; in assay [7], 7.1%; in assay [8], 13.6%; in [9] it was -0.412%.
Regarding `CC(C#N)CSc1ccccc1NCC(=O)NCc1ccccc1` (stereo not given), the Percent Effect in assay [1] is -3.57%; in [2], -8.22%; in [3], 11.4%; in assay [4], 8.76%; with Trypanosoma cruzi it was 5.49%; in [5] it was 14.1%. Moreover, the Percent Effect in assay [6] is 11.7%; in the assay listed under Homo sapiens, 19.4%; in assay [7] it was -2.15%; in assay [8], -5%; in assay [9] it was -1.42%.
